Data taken from PubChem BioAssay (NCI).
Compounds without any hit were thinned out: in the full panel of roughly 83,000, 20% have a hit.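 48-hour exposure, single concentration, 96-well plates; percent growth endpoint where 0 means no net growth. Active: below 10.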 Activity calls are given as the source filed them.

System: KM12 colon
Assay: NCI-60 one-dose screen, 48 h (100 = growth as untreated, 0 = no growth, -100 = all killed)
Settings: 10 µM unless noted

| SMILES | growth |
| --- | --- |
| NC(=O)NN=C(C1CC1)C1CC1 | 104% (inactive) |
| Clc1ccc(CCC(Cn2ccnc2)Sc2c(Cl)cccc2Cl)cc1 (stereo not drawn) | 51.8% (inactive) |
| c1ccc(-c2nn[nH]n2)c(-c2ccc(CN3CCN(c4nsc5ccccc45)CC3)cc2)c1 | 101% (inactive) |
| COC1CC2CCC(C)C(O)(O2)C(=O)C(=O)N2CCCCC2C(=O)OC(C(C)CC2CCC(O)C(OC)C2)CC(=O)C(C)C=C(C)C(O)C(OC)C(=O)C(C)CC(C)/C=C/C=C/C=C1C (stereo not drawn) | 69.8% (inactive) |
| O=C(/C=C/c1ccc(Cl)cc1)c1ccccc1 | 77.1% (inactive) |
| O=C1OCCCCCCCCCC#Cc2ccccc21 | 136% (inactive) |
| O=C(OC[C@H]1O[C@H](OC(=O)c2cc(O)c(O)c(OC(=O)c3cc(O)c(O)c(O)c3)c2)[C@H](OC(=O)c2cc(O)c(O)c(OC(=O)c3cc(O)c(O)c(O)c3)c2)[C@@H](OC(=O)c2cc(O)c(O)c(OC(=O)c3cc(O)c(O)c(O)c3)c2)[C@@H]1OC(=O)c1cc(O)c(O)c(OC(=O)c2cc(O)c(O)c(O)c2)c1)c1cc(O)c(O)c(OC(=O)c2cc(O)c(O)c(O)c2)c1 | 21.8% (inactive) |
| NC(N)=N/N=C(/c1ccccc1)c1ccc(Cl)cc1 | 28.3% (inactive) |
| CC1(C)OC(=O)C(=Cc2ccccc2Br)C(=O)O1 | 108% (inactive) |
| CCOC(=O)/C(=C/c1ccccc1)C(=O)c1ccccc1 | 67.1% (inactive) |
| Cc1c(NCc2nnc3n(Cc4ccccc4)c(=O)c4c5c(sc4n23)CCCC5)c(=O)n(-c2ccccc2)n1C | 98.8% (inactive) |
| C/C(=N/N=C(N)N)c1ccc(N)cc1 | 96% (inactive) |
| COc1cc2c(-c3nc4cc(Cl)c(F)cc4s3)cc(=O)oc2c(C)c1OC | -89.7% (active) |
| Cn1c(=O)c2nc(SCc3ccccc3)n(C)c2n(C)c1=O | 104% (inactive) |
| O=C(/C(=C/c1ccc([N+](=O)[O-])cc1)c1ccccc1)c1ccccc1 | 19.6% (inactive) |
| CC(C)(C)c1ccc(C(O)CCCN2CCC(C(O)(c3ccccc3)c3ccccc3)CC2)cc1 (stereo not drawn) | -73.5% (active) |
| CCCCc1nc(Cl)c(CO)n1Cc1ccc(-c2ccccc2-c2nn[nH]n2)cc1 | 103% (inactive) |

| SMILES | growth |
| --- | --- |
| CCCCN(CCCC)CCCOC(=O)c1ccc(N)cc1 | 103% (inactive) |
| CO[C@H]1CC(O[C@@H]2/C(C)=C/C[C@@H]3C[C@@H](C[C@]4(CC[C@H](C)[C@@H](C5CCCCC5)O4)O3)OC(=O)[C@@H]3C=C(C)/C(=N/O)[C@H]4OC/C(=C\C=C\[C@@H]2C)[C@]43O)O[C@@H](C)C1O (stereo partly drawn) | -88.8% (active) |
| Cc1cc2c(C#N)n3c(c2cc1C)C(=O)C(c1ccccc1)Oc1ccccc1-3 (stereo not drawn) | 15.2% (inactive) |
| Cc1ccc(C(C)C)cc1NC(=O)Nc1ccc([N+](=O)[O-])cc1 | 2.72% (active) |
| CC/C=C\C=C/C(=O)N/C=C/CC1Cc2cccc(O)c2C(=O)O1 (stereo not drawn) | 42.1% (inactive) |
| Cc1cc(N2CCOCC2)nc(N2CCOCC2)n1 | 107% (inactive) |
| COc1cc(OC)c2cc(C(=O)O)c(=O)oc2c1 | 114% (inactive) |
| COc1cc(/C=C/C(=O)c2c(-c3ccc(F)cc3)nc3sc(C)nn23)cc(OC)c1OC | 21.8% (inactive) |
| CC[C@@H]1OC(=O)[C@H](C)[C@@H](O[C@H]2C[C@@](C)(OC)[C@@H](O)[C@H](C)O2)[C@H](C)[C@@H](O[C@@H]2O[C@H](C)C[C@H](N(C)C)[C@H]2O)[C@](C)(O)C[C@@H](C)[C@@H]2N[C@@H](COCCOC)O[C@H]([C@H]2C)[C@]1(C)O | 126% (inactive) |
| N#Cc1ccc(NC(=O)Nc2ccc(Oc3ccc(NC(=O)Nc4ccc(C#N)cc4)cc3)cc2)cc1 | 9.37% (active) |
| Nc1c2ccccc2nc2ccccc12 (tested in a mixture with another compound) | 23% (inactive) |
| COc1cc2c(C#N)n3c(c2cc1OC)C(=O)C(c1ccccc1)Oc1ccccc1-3 (stereo not drawn) | 23.4% (inactive) |
| CC[C@H](C)C(=O)O[C@H]1C[C@@H](C)C=C2C=C[C@H](C)[C@H](CC[C@@H]3C[C@@H](O)CC(=O)O3)[C@H]21 | 109% (inactive) |
| O=C(/C(=C/c1cccc([N+](=O)[O-])c1)c1ccccc1)c1ccccc1 | 18.3% (inactive) |
| NS(=O)(=O)c1ccc(NC2=C(Cl)C(=O)c3ccccc3C2=O)cc1 | 123% (inactive) |
| COc1ccc(OC)c(NC(=O)c2cc3oc4ccccc4c3cc2O)c1 | 99.5% (inactive) |
